Screening results from PubChem BioAssay.
JMJD2A Tudor = qHTS Assay for Inhibitors of JMJD2A-Tudor Domain | Lysine-specific demethylase 4A (Homo sapiens), O75164 | AlphaScreen JMJD2A-Tudor / H3K4me3 peptide binding | Potency, µM (doses to about 114 µM), usual class: inhibitors | 390,000 tested, 4.4% active; further: nearly all actives have a fitted effect of over 50% in size
GLS inh = qHTS for Inhibitors of Glutaminase (GLS); Glutaminase kidney isoform, mitochondrial (Homo sapiens), O94925; GLS enzymatic activity, qHTS titration; Potency, µM (titrated, usually from 45.5 µM), actives largely listed as inhibitors; 410,000 tested, 0.21% active; AID 624170, 2012
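hKGA; 45 mM KH2PO4 pH 8.2 + 0.02% Tween-20; cpd via pin tool; 1 mM Gln soln; GluOx/HRP/Amplex Red; RT 30 min; fluor. t0 & final.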
HP1b chromo inh = HTS for Inhibitors of HP1-beta Chromodomain Interactions with Methylated Histone Tails. AlphaScreen HP1-beta / biotin-H3K9me3 peptide binding. 390,000 tested, 0.56% active. Chromobox protein homolog 1 (Homo sapiens), P83916. Potency, µM (series often up to 114 µM), actives largely listed as inhibitors. AID 540317, 2011; further: nearly all actives have a fitted effect of over 70% in size
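AlphaScreen: HP1-beta (50 nM) preformed 30 min with biotin-H3(1-18)K9me3 peptide (50 nM) in PBS pH 7.4, 0.01% Tween-20. Compound added for 30 min at RT, then streptavidin donor/nickel chelate acceptor beads (10 ug/mL) for 30 min.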
G9a block = qHTS Assay for Inhibitors of Histone Lysine Methyltransferase G9a. Potency, µM (highest dose often 102 µM), actives largely listed as inhibitors. G9a H3K9 monomethylation, AlphaScreen, 2 h. Histone-lysine N-methyltransferase EHMT2 (Homo sapiens), Q96KQ7. AID 504332, 2011. 350,000 tested, 8.8% active; further: nearly all actives have a fitted effect of over 75% in size
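G9a (20 nM) preincubated 15 min RT with compounds, then 500 nM biotinylated H3K9 peptide and 20 uM SAM added; 2 h RT reaction. Monomethyl-H3K9 product detected by AlphaScreen with anti-H3K9me1 antibody, streptavidin donor and anti-rabbit IgG acceptor beads.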
BAZ2B inh = qHTS Assay for Inhibitors of BAZ2B; Bromodomain adjacent to zinc finger domain protein 2B (Homo sapiens), Q9UIF8; AlphaScreen BAZ2B-H3K14Ac peptide displacement; Potency, µM (titrated, usually from 114 µM), usual class: inhibitors; 360,000 tested, 4.4% active; AID 504333, 2011; further: nearly all actives have a fitted effect of over 60% in size
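BAZ2B (50 nM) with biotin-H3(5-23)K14Ac peptide (50 nM) in PBS pH 7.4, 0.01% Tween-20, preformed 30 min, then compound 30 min at room temperature; top concentration 110uM. AlphaScreen streptavidin donor/nickel chelate acceptor beads (10 ug/mL final), 20 min dark, signal read.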
Each line names hits and unclear results; the compound was inactive in the other large screens. An excerpt weighted towards active compounds, which were near 10% of everything screened. The call rests on the fitted dose curve; in most records, active means well fitted curve in the direction sought with a large enough effect; inconclusive means small, poorly fitted or top-dose-only effect, or another doubt; inactive means no such curve, though single readings can be large; an effect the other way counts as inactive or inconclusive.

CC(C)(C)OC(=O)NCC12C=CC(O1)C1C(=O)N(Cc3ccccc3)C(=O)C12 (stereo not given)	G9a block 10µM
Cc1[nH]c2ccccc2c1C(=O)COC(=O)c1ccc([N+](=O)[O-])s1	JMJD2A Tudor inconclusive, G9a block 32µM, BAZ2B inh inconclusive
COc1cc(C(=S)N2CCOCC2)ccc1OS(=O)(=O)c1ccc(Cl)cc1	G9a block 35.5µM
Oc1ccc(-c2nc(-c3ccc(O)c(O)c3)cs2)cc1	JMJD2A Tudor 50µM, GLS inh inconclusive, HP1b chromo inh inconclusive, G9a block 8.9µM, BAZ2B inh inconclusive
COc1ccccc1N1CCN(C(=O)c2c(-c3ccccc3Cl)noc2C)CC1	none
S=C(NCc1cccs1)Nc1ccccc1	none
Cc1cc(=O)n2nc(N3CCC(C(=O)Nc4ccc(Br)c(C)c4)CC3)sc2n1	none
C/C=C(\C)C(=O)NCCN1C2=NC[C@H](Cc3ccccc3)N2C[C@H]1Cc1ccc(O)cc1	none
CCN(CC)c1ccc(/C=N/N2CCN(Cc3ccc(Cl)cc3)CC2)c(O)c1	JMJD2A Tudor inconclusive, HP1b chromo inh inconclusive, G9a block 10µM, BAZ2B inh 3.55µM
CCCS(=O)(=O)NCc1cn2c(C)csc2n1	G9a block 56µM
CCOC(=O)c1ccc([N+](=O)[O-])c(CS(=O)(=O)c2ccc(Cl)cc2)c1	JMJD2A Tudor inconclusive, HP1b chromo inh inconclusive, BAZ2B inh inconclusive
N#Cc1ncc(-c2ccc3c(c2)OCCOCCOCCOCCO3)nc1C#N	G9a block inconclusive
O=[N+]([O-])c1ccccc1S(=O)(=O)N1CCN(Cc2ccccc2)CC1	JMJD2A Tudor inconclusive, G9a block 79.4µM, BAZ2B inh inconclusive
COc1cc(OC)cc(-c2nc3ccccc3c(=O)n2OC(=O)c2ccc(Br)cc2)c1	JMJD2A Tudor 20µM, G9a block inconclusive, BAZ2B inh inconclusive
COc1ccc(/C(=N/O)C(C)(C)NO)cc1	JMJD2A Tudor 40µM, HP1b chromo inh inconclusive, G9a block 13µM, BAZ2B inh 50µM
N#Cc1c(NC(=O)CSc2nnc(-c3ccco3)n2-c2ccccc2)sc2c1CCC2	G9a block inconclusive
O=[N+]([O-])c1c(Nc2cccc(O)c2)cc(Cl)c2nonc12	JMJD2A Tudor inconclusive, G9a block 45µM, BAZ2B inh inconclusive
Oc1ccc(/C=N/N2CCN(C3c4ccccc4-c4ccccc43)CC2)c(O)c1	JMJD2A Tudor 40µM, HP1b chromo inh inconclusive, G9a block 40µM, BAZ2B inh inconclusive
Cc1[nH]c(=S)n(CC2CCCO2)c1C (stereo not given)	JMJD2A Tudor 28µM, G9a block inconclusive
CCCOc1ccccc1NC(=O)CC1Nc2ccccc2NC1=O (stereo not given)	none
COCc1[nH][nH]c(=O)c1C=Nc1ccc(Cl)cc1	G9a block inconclusive
Cc1[nH]c(-c2ccc(F)cc2)cc1C(=O)N1CCN(c2ccccc2)CC1	JMJD2A Tudor 56µM, G9a block 50µM, BAZ2B inh inconclusive
COc1cccc(NC(=O)Cn2c(CCC(=O)O)ccc2-c2ccc(Cl)cc2)c1	BAZ2B inh 45µM (no result: G9a block)
COc1cc(S(=O)(=O)N(Cc2cccnc2)Cc2ccco2)ccc1-n1cnnn1	JMJD2A Tudor 28µM, G9a block 5.6µM, BAZ2B inh 56µM
CNc1nc(-c2ccc3c(c2)CCN3C(=O)CC(C)(C)C)c(C)s1	none
O=C(/C=C/c1ccccc1[N+](=O)[O-])c1ccccc1Br	JMJD2A Tudor 56.2µM, HP1b chromo inh inconclusive, G9a block 39.8µM, BAZ2B inh 31.6µM
O=C1CCCN2N=C(SCC(=O)Nc3ccc([N+](=O)[O-])cc3)SC2=N1	JMJD2A Tudor 56.2µM
CCOc1ccc(NS(=O)(=O)c2cc3c(cc2Cl)NC(=O)CO3)cc1	none
CC(C)(C)/C(O)=C/c1nc2cc(Cl)ccc2oc1=O	JMJD2A Tudor inconclusive, G9a block 45µM
Cc1ccc(Nc2nc3c(S(=O)(=O)c4ccccc4)nnn3c3ccsc23)c(C)c1	BAZ2B inh inconclusive
Cc1cc(C)cc(NC(=O)[C@H](NC(=O)[C@@H]2Cc3ccccc3CN2)c2ccccc2)c1	G9a block 79.4µM
O=C1Nc2ccccc2/C1=N\c1sc2c(c1C(=O)Nc1ccccc1)CCCC2	JMJD2A Tudor inconclusive, G9a block 13µM (no result: GLS inh)
NNc1nc2ccc(Cl)cc2s1	JMJD2A Tudor 79.4µM, G9a block 56.2µM, BAZ2B inh 50.1µM
CC(C)N(C(=O)CSc1ccc(S(=O)(=O)N2CCCCC2)cn1)c1ccccc1	none
Cc1ccc(C)c(S(=O)(=O)N=Nc2c(O)[nH]c3ccccc23)c1	G9a block 8.91µM
COc1ccc(C2C(C(=O)OC(C)C)=C(C)N=c3s/c(=C\c4cccs4)c(=O)n32)cc1 (stereo not given)	BAZ2B inh inconclusive
CCCC(=O)C1C(=O)CC(C)(C)C(c2cc(C)no2)C1=O (stereo not given)	JMJD2A Tudor 50µM, G9a block inconclusive
Cc1c(Br)cc(C(=O)NCCCN2CCOCC2)c(C)c1C	none
Cn1nccc1C(=O)N/N=C/c1ccccc1[N+](=O)[O-]	none
CCOC(=O)c1c(NC(=O)C2CCCO2)sc2c1CCC2 (stereo not given)	none
O=C(c1ccccn1)N1CCCC(N2CCN(c3cccc(C(F)(F)F)c3)CC2)C1 (stereo not given)	none (no result: G9a block)
COc1ccc(NC2CCCN(C(=O)CSc3ccccc3)C2)cc1 (stereo not given)	JMJD2A Tudor inconclusive, G9a block 35µM, BAZ2B inh inconclusive
CC(/C=C1\SC(=S)N(NC(=O)c2ccccc2C)C1=O)=C\c1ccccc1	JMJD2A Tudor inconclusive, HP1b chromo inh inconclusive, G9a block 28µM, BAZ2B inh inconclusive
CN1CCN(C(=O)C2CCCN(S(=O)(=O)c3ccc(F)cc3)C2)CC1 (stereo not given)	JMJD2A Tudor 5.6µM, HP1b chromo inh inconclusive, G9a block 14µM, BAZ2B inh 32µM
COc1ccccc1-c1sc2cc3c(cc2c1-c1ccc2c(c1)OCO2)OCO3	BAZ2B inh 79µM
C/C(=N\NC(=O)c1cccc(Br)c1)c1ccccn1	JMJD2A Tudor 22µM, BAZ2B inh 3.5µM
Cc1c(C(=O)Nc2ccncc2)sc2nc(-c3ccc(F)cc3)cn12	G9a block 39.8µM
Cc1cccc(C)c1Nc1c(-c2cccs2)nc2ncccn12	BAZ2B inh inconclusive
COc1cc(/C=C2/C(=O)N(c3ccc([N+](=O)[O-])cc3)N=C2N2CCOCC2)ccc1O	GLS inh inconclusive, HP1b chromo inh inconclusive, BAZ2B inh inconclusive
COc1ccc(Cl)cc1-c1cc(C(=O)NCc2cccc(Cl)c2)[nH]n1	none (no result: JMJD2A Tudor, HP1b chromo inh, G9a block, BAZ2B inh)
CCN(CC)CCOC(=O)c1ccc(NC(=O)c2nn(C)c3c2COc2ccccc2-3)cc1	none
O=C1/C(=C/c2ccc(Cl)cc2)SC(=S)N1CCC(=O)N1CCCCC1CCO (stereo not given)	JMJD2A Tudor inconclusive, BAZ2B inh inconclusive
Cc1ccc(NC(=S)Nc2ccc3cn[nH]c3c2)cc1	G9a block inconclusive
